# Results as given in article PMC7862700, “An all-to-all approach to the identification of sequence-specific readers for epigenetic DNA modifications on cytosine”.
# Legend:
# Assay in all cases: DAPPL (digital affinity profiling via proximity ligation, sequencing); 10 mM Tris-HCl pH 7.5, 50 mM NaCl, 1 mM DTT, 4% glycerol, room temperature, 30 min; GST-TFs on glutathione beads, 16-mer random dsDNA library, 0.1% formaldehyde crosslink after washing; high values mean tight binding
# FLI1 = target: T1, FLI1 (Homo sapiens, UniProt Q01543 1-452); conditions: protein: recombinant; tags: N-terminal GST; dsDNA, one strand shown
# T1 sequence: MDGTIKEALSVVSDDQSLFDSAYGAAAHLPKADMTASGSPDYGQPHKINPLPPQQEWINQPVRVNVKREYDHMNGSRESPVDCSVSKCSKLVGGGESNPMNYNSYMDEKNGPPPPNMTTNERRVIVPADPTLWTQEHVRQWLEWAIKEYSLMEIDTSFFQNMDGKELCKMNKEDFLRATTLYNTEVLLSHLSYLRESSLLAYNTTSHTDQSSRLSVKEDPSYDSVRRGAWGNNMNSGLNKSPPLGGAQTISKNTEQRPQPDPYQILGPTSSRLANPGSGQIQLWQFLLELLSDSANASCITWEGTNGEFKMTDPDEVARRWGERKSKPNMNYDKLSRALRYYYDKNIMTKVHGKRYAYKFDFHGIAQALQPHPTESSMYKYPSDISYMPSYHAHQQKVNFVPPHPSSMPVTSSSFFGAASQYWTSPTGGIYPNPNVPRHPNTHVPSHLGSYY
# Summary of the method: (§1)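 Sequencing on an Illumina NextSeq500 followed washing, crosslinking with 0.1% formaldehyde, proximity ligation (BsaI/T4 ligase, 1 h, 37 °C) and PCR amplification of pools that had been incubated for 30 min at room temperature with 200 nmole of a random double-stranded 16-mer DNA library in Tris/NaCl/DTT/glycerol buffer. Each pool held DNA-barcoded human transcription factors, expressed in yeast as GST fusions and captured on glutathione beads, plus a tag-only sample. Binding signal is a hexamer's read frequency for a factor divided by its frequency in the tag-only sample.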
# ELK1 = target: T2, ELK1 (Homo sapiens, UniProt P19419 1-428); conditions: protein: recombinant; tags: N-terminal GST; dsDNA, one strand shown
# T2 sequence: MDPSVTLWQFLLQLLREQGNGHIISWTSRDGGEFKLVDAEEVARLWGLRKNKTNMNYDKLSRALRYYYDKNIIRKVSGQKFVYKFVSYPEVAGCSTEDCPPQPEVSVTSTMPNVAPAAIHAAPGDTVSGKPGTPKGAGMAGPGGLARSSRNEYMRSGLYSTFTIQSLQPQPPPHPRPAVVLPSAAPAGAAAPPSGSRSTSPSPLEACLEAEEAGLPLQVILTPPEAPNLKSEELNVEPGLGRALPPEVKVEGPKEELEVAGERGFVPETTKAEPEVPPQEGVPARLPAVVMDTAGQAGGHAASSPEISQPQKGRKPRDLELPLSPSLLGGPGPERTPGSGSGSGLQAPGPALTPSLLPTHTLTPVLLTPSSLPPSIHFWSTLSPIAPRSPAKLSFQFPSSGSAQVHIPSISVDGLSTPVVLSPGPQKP
# Summary of the method: as §1
# GABPA = target: T3, GABPA (Homo sapiens, UniProt Q06546 1-454); conditions: protein: recombinant; tags: N-terminal GST; dsDNA, one strand shown
# T3 sequence: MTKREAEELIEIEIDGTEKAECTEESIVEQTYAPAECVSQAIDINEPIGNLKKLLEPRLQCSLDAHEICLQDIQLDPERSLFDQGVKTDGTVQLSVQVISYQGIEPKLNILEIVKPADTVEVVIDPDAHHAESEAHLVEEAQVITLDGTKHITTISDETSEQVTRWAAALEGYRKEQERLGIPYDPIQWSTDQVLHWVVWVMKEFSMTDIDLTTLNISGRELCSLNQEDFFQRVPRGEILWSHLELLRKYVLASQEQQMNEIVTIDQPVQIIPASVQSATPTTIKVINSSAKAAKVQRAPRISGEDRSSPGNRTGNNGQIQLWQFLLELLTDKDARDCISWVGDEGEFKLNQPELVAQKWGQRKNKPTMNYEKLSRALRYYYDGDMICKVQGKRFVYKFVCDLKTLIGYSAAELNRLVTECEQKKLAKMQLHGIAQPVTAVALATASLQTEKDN
# Summary of the method: as §1
# ERG = target: T4, ERG (Homo sapiens, UniProt P11308 1-479); conditions: protein: recombinant; tags: N-terminal GST; dsDNA, one strand shown
# T4 sequence: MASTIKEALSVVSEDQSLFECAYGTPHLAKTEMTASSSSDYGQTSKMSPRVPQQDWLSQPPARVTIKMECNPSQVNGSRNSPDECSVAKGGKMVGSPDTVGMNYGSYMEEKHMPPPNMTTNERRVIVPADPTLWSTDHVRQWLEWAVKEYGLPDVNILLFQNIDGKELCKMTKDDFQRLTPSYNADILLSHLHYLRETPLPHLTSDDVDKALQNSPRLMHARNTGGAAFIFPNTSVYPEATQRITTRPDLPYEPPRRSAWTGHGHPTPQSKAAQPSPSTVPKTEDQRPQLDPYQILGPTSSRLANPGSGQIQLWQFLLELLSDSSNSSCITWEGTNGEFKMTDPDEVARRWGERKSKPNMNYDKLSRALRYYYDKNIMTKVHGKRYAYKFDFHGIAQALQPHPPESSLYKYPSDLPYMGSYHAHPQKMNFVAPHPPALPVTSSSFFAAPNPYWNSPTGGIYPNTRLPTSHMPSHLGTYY
# Summary of the method: as §1
# ELF1 = ELF1 (Homo sapiens, UniProt P32519 1-619); conditions: protein: recombinant; tags: N-terminal GST; dsDNA, one strand shown
# Summary of the method: as §1
# EHF = target: T5, EHF (Homo sapiens, UniProt Q9NZC4 1-300); conditions: protein: recombinant; tags: N-terminal GST; dsDNA, one strand shown
# T5 sequence: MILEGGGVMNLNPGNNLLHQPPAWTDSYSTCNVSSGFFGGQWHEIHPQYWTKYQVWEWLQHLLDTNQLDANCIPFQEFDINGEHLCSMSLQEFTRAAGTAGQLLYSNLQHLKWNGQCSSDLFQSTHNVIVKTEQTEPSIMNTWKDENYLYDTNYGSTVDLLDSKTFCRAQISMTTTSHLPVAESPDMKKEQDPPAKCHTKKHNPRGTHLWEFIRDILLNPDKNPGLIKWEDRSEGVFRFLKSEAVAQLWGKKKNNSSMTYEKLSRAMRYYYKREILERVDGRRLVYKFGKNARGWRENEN
# Summary of the method: as §1
# SPI1 = SPI1 (Homo sapiens, UniProt P17947 1-270); conditions: protein: recombinant; tags: N-terminal GST; dsDNA, one strand shown
# Summary of the method: as §1
# SPIB = SPIB (Homo sapiens, UniProt Q01892 1-262); conditions: protein: recombinant; tags: N-terminal GST; dsDNA, one strand shown
# Summary of the method: as §1
# ELK3 = target: T6, ELK3 (Homo sapiens, UniProt P41970 1-407); conditions: protein: recombinant; tags: N-terminal GST; dsDNA, one strand shown
# T6 sequence: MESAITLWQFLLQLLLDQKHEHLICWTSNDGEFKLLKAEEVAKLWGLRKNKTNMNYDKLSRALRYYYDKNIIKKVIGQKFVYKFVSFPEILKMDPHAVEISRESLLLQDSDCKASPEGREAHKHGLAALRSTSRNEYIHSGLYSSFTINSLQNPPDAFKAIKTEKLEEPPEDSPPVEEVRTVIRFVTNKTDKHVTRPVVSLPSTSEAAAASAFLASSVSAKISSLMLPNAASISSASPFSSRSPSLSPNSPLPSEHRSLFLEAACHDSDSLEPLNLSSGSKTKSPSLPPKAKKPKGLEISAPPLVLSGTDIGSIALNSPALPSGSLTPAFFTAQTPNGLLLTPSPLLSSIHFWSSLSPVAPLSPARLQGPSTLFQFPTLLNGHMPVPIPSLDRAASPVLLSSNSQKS
# Summary of the method: as §1
# FEV = target: T7, FEV (Homo sapiens, UniProt Q99581 1-238); conditions: protein: recombinant; tags: N-terminal GST; dsDNA, one strand shown
# T7 sequence: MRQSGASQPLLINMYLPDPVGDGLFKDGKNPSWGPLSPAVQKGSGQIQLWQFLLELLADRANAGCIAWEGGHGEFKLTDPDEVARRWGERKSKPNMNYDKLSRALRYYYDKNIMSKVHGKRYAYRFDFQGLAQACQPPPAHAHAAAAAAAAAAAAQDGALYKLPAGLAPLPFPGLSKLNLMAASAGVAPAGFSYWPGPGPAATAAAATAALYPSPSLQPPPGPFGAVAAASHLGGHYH
# Summary of the method: as §1
# ETV5 = ETV5 (Homo sapiens, UniProt P41161 1-510); conditions: protein: recombinant; tags: N-terminal GST; dsDNA, one strand shown
# Summary of the method: as §1
# HSF1 = HSF1 (Homo sapiens, UniProt Q00613 1-529); conditions: protein: recombinant; tags: N-terminal GST; chain copies: 3; dsDNA, one strand shown
# Summary of the method: as §1
# SPIC = target: T8, SPIC (Homo sapiens, UniProt Q8N5J4 1-248); conditions: protein: recombinant; tags: N-terminal GST; dsDNA, one strand shown
# T8 sequence: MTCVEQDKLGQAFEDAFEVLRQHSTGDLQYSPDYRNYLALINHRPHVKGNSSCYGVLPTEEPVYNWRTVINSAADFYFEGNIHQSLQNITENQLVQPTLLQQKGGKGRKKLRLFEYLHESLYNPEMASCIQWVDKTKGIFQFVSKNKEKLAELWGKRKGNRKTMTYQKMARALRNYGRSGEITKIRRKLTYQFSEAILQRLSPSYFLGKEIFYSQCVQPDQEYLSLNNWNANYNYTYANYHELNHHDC
# Summary of the method: as §1
# ELF4 = ELF4 (Homo sapiens, UniProt Q99607 1-663); conditions: protein: recombinant; tags: N-terminal GST; dsDNA, one strand shown
# Summary of the method: as §1
# ELK4 = target: T9, ELK4 (Homo sapiens, UniProt P28324-2 1-405); conditions: protein: recombinant; tags: N-terminal GST; dsDNA, one strand shown
# T9 sequence: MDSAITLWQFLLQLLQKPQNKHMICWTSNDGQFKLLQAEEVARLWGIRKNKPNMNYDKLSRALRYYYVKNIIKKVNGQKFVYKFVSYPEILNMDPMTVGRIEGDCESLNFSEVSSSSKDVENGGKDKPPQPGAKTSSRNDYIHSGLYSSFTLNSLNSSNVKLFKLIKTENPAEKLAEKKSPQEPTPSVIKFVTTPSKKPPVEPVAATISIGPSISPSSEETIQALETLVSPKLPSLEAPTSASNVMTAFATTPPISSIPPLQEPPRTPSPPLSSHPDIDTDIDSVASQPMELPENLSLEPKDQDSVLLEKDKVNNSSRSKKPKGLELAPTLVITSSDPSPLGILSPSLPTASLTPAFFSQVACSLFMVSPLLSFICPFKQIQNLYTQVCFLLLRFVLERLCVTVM
# Summary of the method: as §1
# ETV2 = target: T10, ETV2 (Homo sapiens, UniProt O00321 1-342); conditions: protein: recombinant; tags: N-terminal GST; dsDNA, one strand shown
# T10 sequence: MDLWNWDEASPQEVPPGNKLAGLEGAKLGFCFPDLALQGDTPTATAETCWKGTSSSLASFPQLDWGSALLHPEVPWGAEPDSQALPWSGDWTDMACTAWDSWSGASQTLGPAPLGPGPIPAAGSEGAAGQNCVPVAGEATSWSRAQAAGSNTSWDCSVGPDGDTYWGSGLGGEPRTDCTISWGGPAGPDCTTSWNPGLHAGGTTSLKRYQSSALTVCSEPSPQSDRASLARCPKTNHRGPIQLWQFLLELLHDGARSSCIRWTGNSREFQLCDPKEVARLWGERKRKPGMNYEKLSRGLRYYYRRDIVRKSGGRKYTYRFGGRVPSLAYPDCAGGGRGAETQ
# Summary of the method: as §1
# ELF3 = target: T11, ELF3 (Homo sapiens, UniProt P78545 1-371); conditions: protein: recombinant; tags: N-terminal GST; dsDNA, one strand shown
# T11 sequence: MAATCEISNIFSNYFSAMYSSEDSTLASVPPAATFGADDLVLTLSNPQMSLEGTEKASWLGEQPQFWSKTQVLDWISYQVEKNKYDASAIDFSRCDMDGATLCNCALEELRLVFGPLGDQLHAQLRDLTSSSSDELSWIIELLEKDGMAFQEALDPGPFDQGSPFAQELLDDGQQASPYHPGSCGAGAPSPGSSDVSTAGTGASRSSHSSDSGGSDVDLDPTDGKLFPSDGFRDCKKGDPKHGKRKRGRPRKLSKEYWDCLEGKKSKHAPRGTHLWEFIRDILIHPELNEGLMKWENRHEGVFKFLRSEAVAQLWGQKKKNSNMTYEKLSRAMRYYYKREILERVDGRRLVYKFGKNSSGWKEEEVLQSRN
# Summary of the method: as §1
# CRX = CRX (Homo sapiens, UniProt O43186 1-299); conditions: protein: recombinant; tags: N-terminal GST; dsDNA, one strand shown
# Summary of the method: as §1
# ETV1 = ETV1 (Homo sapiens, UniProt P50549 1-477); conditions: protein: recombinant; tags: N-terminal GST; dsDNA, one strand shown
# Summary of the method: as §1
# Chain of ETV5 (P41161 whole entry): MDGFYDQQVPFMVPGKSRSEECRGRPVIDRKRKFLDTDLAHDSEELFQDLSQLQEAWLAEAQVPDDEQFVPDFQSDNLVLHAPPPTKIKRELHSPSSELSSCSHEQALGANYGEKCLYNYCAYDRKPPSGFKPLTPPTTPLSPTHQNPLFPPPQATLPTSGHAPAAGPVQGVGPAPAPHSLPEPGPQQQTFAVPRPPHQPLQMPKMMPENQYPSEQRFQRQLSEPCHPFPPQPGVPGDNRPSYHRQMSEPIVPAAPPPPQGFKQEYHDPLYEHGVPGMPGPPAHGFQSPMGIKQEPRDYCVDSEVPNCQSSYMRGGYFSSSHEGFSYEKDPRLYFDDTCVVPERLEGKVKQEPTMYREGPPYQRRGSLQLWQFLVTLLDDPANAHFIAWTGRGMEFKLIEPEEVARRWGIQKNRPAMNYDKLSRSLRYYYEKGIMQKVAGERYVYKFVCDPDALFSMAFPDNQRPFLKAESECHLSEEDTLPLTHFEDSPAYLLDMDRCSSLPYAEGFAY
# Chain of CRX (O43186 whole entry): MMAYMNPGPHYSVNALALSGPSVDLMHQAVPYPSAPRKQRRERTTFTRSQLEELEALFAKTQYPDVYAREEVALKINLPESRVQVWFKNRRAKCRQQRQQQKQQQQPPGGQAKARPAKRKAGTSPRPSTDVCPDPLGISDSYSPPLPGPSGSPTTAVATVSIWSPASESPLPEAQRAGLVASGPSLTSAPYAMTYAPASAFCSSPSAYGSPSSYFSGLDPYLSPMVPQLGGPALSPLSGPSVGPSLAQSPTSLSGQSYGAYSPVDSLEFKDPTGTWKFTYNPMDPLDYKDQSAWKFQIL
# Chain of SPIB (Q01892 whole entry): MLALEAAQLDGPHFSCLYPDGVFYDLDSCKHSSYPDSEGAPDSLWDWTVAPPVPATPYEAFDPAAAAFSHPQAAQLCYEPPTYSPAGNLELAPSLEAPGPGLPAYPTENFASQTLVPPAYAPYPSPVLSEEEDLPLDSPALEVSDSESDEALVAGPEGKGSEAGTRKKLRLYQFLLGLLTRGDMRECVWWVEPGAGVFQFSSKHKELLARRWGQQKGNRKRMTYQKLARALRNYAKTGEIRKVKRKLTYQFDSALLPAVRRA
# Chain of ETV1 (P50549 whole entry): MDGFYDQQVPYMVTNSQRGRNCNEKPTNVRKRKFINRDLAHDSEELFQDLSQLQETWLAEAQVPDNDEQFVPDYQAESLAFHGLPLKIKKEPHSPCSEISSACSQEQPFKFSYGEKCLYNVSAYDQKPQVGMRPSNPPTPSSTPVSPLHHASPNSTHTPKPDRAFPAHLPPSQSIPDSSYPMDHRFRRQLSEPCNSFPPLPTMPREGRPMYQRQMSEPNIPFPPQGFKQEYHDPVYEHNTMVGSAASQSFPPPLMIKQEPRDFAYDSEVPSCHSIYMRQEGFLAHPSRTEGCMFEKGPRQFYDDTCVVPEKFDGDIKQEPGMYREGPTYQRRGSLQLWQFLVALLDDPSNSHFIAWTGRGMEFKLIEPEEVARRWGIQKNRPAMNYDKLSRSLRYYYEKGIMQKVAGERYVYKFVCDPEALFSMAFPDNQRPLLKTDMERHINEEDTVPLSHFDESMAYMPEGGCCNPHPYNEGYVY
# Chain of ELF1 (P32519 whole entry): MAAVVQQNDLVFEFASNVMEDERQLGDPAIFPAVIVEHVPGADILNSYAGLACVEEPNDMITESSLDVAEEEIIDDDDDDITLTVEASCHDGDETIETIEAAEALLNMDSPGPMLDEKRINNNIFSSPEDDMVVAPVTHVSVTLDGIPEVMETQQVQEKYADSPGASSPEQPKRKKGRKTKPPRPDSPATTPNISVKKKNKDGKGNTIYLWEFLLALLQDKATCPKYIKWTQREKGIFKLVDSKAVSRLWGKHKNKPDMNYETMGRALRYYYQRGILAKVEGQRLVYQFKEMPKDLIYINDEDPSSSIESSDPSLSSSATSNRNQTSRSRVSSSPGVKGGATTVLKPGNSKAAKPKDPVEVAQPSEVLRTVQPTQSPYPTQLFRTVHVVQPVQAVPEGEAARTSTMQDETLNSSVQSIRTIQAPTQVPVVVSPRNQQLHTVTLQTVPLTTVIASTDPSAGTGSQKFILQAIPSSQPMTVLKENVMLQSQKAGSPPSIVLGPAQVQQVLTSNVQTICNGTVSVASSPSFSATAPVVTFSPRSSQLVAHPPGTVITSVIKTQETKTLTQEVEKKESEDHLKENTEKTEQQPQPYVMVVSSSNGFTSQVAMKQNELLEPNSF
# Chain of ELF4 (Q99607 whole entry): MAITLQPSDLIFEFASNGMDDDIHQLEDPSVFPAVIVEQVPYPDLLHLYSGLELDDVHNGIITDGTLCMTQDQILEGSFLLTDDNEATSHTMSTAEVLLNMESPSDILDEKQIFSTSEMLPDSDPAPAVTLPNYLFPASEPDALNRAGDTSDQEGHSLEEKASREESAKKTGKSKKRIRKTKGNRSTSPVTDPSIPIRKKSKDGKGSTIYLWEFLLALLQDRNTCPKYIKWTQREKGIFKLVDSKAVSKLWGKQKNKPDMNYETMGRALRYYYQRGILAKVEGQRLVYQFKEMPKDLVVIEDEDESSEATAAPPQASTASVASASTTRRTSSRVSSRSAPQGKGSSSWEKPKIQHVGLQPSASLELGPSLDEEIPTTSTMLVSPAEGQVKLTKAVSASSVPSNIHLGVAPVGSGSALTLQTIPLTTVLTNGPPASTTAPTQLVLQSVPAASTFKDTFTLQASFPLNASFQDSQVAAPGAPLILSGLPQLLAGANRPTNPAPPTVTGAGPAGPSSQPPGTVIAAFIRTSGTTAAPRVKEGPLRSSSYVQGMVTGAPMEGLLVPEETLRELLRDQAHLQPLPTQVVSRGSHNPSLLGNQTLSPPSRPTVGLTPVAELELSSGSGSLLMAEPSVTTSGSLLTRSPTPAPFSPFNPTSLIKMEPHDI
# Chain of HSF1 (Q00613 whole entry): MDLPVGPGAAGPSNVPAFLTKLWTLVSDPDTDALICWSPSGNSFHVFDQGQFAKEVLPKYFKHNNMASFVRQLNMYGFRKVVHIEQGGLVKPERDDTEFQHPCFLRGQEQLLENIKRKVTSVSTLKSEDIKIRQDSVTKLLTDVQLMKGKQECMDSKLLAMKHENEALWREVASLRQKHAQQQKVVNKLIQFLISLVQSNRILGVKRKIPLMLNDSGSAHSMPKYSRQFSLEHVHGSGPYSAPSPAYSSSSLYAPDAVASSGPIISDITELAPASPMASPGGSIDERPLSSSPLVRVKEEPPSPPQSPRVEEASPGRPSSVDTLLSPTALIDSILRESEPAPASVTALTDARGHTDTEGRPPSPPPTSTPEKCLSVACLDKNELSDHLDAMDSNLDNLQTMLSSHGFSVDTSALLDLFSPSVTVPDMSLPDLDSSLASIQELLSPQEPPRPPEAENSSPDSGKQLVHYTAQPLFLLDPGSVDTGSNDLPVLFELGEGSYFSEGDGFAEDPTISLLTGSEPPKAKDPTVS
sequence,measurement,setting,value
TTCACT,binding signal,FLI1,"1.22 fold enrichment (6-mer frequency, TF over GST control)"
same,binding signal,ELK1,"1.32 fold enrichment (6-mer frequency, TF over GST control)"
same,binding signal,GABPA,"1.33 fold enrichment (6-mer frequency, TF over GST control)"
same,binding signal,ERG,"1.36 fold enrichment (6-mer frequency, TF over GST control)"
same,binding signal,ELF1,"1.43 fold enrichment (6-mer frequency, TF over GST control)"
same,binding signal,EHF,"1.32 fold enrichment (6-mer frequency, TF over GST control)"
same,binding signal,SPI1,"1.33 fold enrichment (6-mer frequency, TF over GST control)"
same,binding signal,SPIB,"1.24 fold enrichment (6-mer frequency, TF over GST control)"
same,binding signal,ELK3,"1.37 fold enrichment (6-mer frequency, TF over GST control)"
same,binding signal,FEV,"1.4 fold enrichment (6-mer frequency, TF over GST control)"
same,binding signal,ETV5,"1.31 fold enrichment (6-mer frequency, TF over GST control)"
same,binding signal,HSF1,"1.13 fold enrichment (6-mer frequency, TF over GST control)"
same,binding signal,SPIC,"1.16 fold enrichment (6-mer frequency, TF over GST control)"
same,binding signal,ELF4,"1.34 fold enrichment (6-mer frequency, TF over GST control)"
same,binding signal,ELK4,"1.42 fold enrichment (6-mer frequency, TF over GST control)"
same,binding signal,ETV2,"1.39 fold enrichment (6-mer frequency, TF over GST control)"
same,binding signal,ELF3,"1.2 fold enrichment (6-mer frequency, TF over GST control)"
same,binding signal,CRX,"1.1 fold enrichment (6-mer frequency, TF over GST control)"
same,binding signal,ETV1,"1.33 fold enrichment (6-mer frequency, TF over GST control)"
